Data published in ChEMBL document CHEMBL4513216, “Probing the Open Global Health Chemical Diversity Library for Multistage-Active Starting Points for Next-Generation Antimalarials” (ACS Infect Dis, 2020).
The campaign covered roughly 69,000 compounds. About 8,600 (12%) showed an effect of 50% or more. This is one part of a sample in which strong results are shown more often than they occur.

Tested on: Plasmodium berghei
Test: Screen against P. berghei liver stage (PbLuc), transformed with Luciferase, at 10uM
Format: functional, HepG2
Settings: tested at 10 uM

Row | Compound | INHIBITION [%]
1 | O=C(NCCN1CCCC1)c1nc2c(o1)CN(C(=O)c1cccnc1)C2 | -42.8
2 | Cc1ccc(S(=O)(=O)N2CCC(N3CCCCC3)CC2)cc1C | 45.4
3 | Cc1nn(C)c(C)c1-c1cc(-c2cc(CC(=O)O)cs2)nc(N)c1C#N | 45.8
4 | Cc1noc(CN(Cc2cccs2)C2CCS(=O)(=O)C2)n1 (centres undefined) | 49.8
5 | O=C(CCCc1nnc(-c2ccccc2)o1)N1CCC1 | 28.8
6 | Cc1ccsc1C(=O)N1Cc2ncn(C)c2C(COCC2CC2)C1 (centres undefined) | 11.4
7 | Cc1cc(CN(C)C(=O)NCc2ccccn2)no1 | -22.8
8 | Cc1ccc(CN2CC[C@H]3OCC[C@@]3(COCC(=O)N(C)C)C2)s1 | 54.8
9 | Cc1cc(C(=O)N2CCCC(n3ccnc3)C2)c(C)n1C1CC1 (centres undefined) | 27.4
10 | O=C1COC2(CCN(Cc3ccoc3)CC2)CN1c1ccccc1 | -23.4
11 | COc1nc2cc(C)ccc2cc1CN(C)Cc1n[nH]c2c1CCCC2 | 28.15
12 | CC(=O)N1CCC(Cc2cnc(-c3c(C)n[nH]c3C)cn2)C1 (centres undefined) | 36.4
13 | CCC1CN(C(=O)c2cccc(OCc3cscn3)c2)CCO1 (centres undefined) | 32.025
14 | CS(=O)(=O)N[C@H]1CN(CCOCc2ccccc2)C[C@@H]1C1CC1 | 15
15 | O=C(c1ccccc1)N1CCC2(CC1)CC(Oc1ccccc1)CO2 (centres undefined) | 52
16 | Cc1cc(CN2CCCC(NS(C)(=O)=O)C2)ccc1-n1cncn1 (centres undefined) | -3.14
17 | CCc1nccn1CC(=O)N1C[C@@H]2CC[C@H]1CN(S(=O)(=O)N(C)C)C2 | 17
18 | COc1ccc(C2=CCN(C(=O)CN(C)CC(C)C#N)CC2)cc1 (centres undefined) | 46.5
19 | CCOc1ccc(C(=O)Nc2c(C)nc3ccccn3c2=O)cc1 | 56.5
20 | O=C1COC2(COCCN(Cc3ccsc3)C2)CN1c1ccc(F)cc1 (centres undefined) | 13.1
21 | CCO[C@@H]1CN(S(=O)(=O)c2cn(C)cn2)[C@@H]2CCCO[C@@H]21 | 2.79
22 | CC(=O)NC1CCCN(Cc2csc(-c3ncccn3)n2)C1 (centres undefined) | 35.4

Row | Compound | INHIBITION [%]
23 | CC(C)c1nccc(CN(C)Cc2cnn(-c3ccccc3)c2)n1 | 51.7
24 | COc1cc(C)c(S(=O)(=O)CC(=O)N(C)C2CC2)cc1OC | 50.4
25 | COc1cc(-c2nc3c([nH]2)CCCNC3=O)ccc1O | -53
26 | Cc1ccc(NCCCNC(=O)C2CCCN(Cc3ccco3)C2)nc1 (centres undefined) | 75.1
27 | CCC(CCNC(=O)c1cc(C2CC2)nc2c1cnn2C)n1cccn1 (centres undefined) | 9.55
28 | O=C(N1CCOCC1)N1CCN(CC(O)c2ccc(F)cc2)CC1 (centres undefined) | -11.4
29 | Nc1nccc(C2CCCN2CCc2ccccc2)n1 (centres undefined) | 37.8
30 | O=C(c1cscn1)N1CCC2(CN(Cc3ccncc3)C2)C1 | 24.9
31 | COCc1cnc2n1CCN(C1CCC1)C2C (centres undefined) | 42.6
32 | N#Cc1ccc(F)c(CN2CCc3sccc3C2)c1 | 41.6
33 | CC(C)c1noc(CN(C)C(c2ccc(F)cc2)c2cccnc2)n1 (centres undefined) | 38.6
34 | CCOc1ncccc1NC(=O)N1CCCN(C(=O)OC)CC1 | -5.1
35 | Cc1nnc(CCNC(=O)Nc2ccc(S(C)(=O)=O)cc2)[nH]1 | -30
36 | Cc1ccc(C(=O)NCCN2CCOCC2)c(=O)[nH]1 | -14.1
37 | CCOC(=O)c1ccc(NC(=O)c2c(O)nc3c(c2O)CCCC3)cc1 | 27.5
38 | C=c1ncsc1=C1NN=C(C2CCCN2C(=O)CCn2cccn2)O1 (centres undefined) | 16.575
39 | CC(C)N1CCC2(CCCN(C(=O)c3cncn3C)C2)CC1 | 23.1
40 | CNc1cc(-c2cccc(CN)c2)c2cc[nH]c2n1 | 5.91
41 | CC(C)n1cnnc1CN(C)C(=O)c1ccccc1-n1cncn1 | 31.7
42 | c1cc(CNc2ccc(-c3nc(C4CC4)no3)cn2)no1 | 1.98
43 | CN1CCC(O)(CNCc2ccc(F)c(C(F)(F)F)c2)CC1 | 48.4
44 | Cc1cn[nH]c1C1COCCN1Cc1c[nH]cn1 (centres undefined) | 35.6

Row | Compound | INHIBITION [%]
45 | CC(CNC(=O)NCc1ccco1)N1CCc2sccc2C1 (centres undefined) | -12.5
46 | CCc1nc2n(n1)CC(NCc1nc(C)c(C)o1)CC2 (centres undefined) | 46.6
47 | O=C(Cn1cc(-c2ccccc2)ncc1=O)Nc1nnc[nH]1 | 13
48 | COCC(=O)N1CCC2(CCc3ccc(F)cc32)CC1 | -30
49 | O=C(NCC(F)(F)F)C1=NOC2(CCCNC2)C1 (centres undefined) | 52.9
50 | O=C1CCc2cc(S(=O)(=O)NC(=O)c3ccc4c(c3)CCO4)ccc2N1 | 44.7
51 | COCC(=O)Nc1ccc2c(c1)CN(C(=O)c1ccco1)CC2 | -45.3
52 | COc1cccc(N2CCN(Cc3nccn3C(C)C)CC2=O)c1 | 59.5
53 | CCN1CC(Oc2ccc(Cl)cc2)=NC(SCC(=O)c2ccccc2)=N1 | 55.5
54 | Cc1cccc(COC[C@H]2CC[C@H]3[C@H](CCN3C(=O)CC3CC3)O2)n1 | 2.84
55 | CC(C)c1noc(C2CCCN2S(=O)(=O)Cc2ccc(F)cc2)n1 (centres undefined) | 28.7
56 | CCC(Nc1nccc(C2CCCC2)n1)c1ncccc1C (centres undefined) | -24.8
57 | Cc1noc(C)c1-c1cc(CCC2CN(CCC(N)=O)CCO2)ncn1 (centres undefined) | -2.2555
58 | CC(CO)(NC(=O)NCc1ccc(Br)s1)C1CC1 (centres undefined) | -12.7
59 | O=C(O)c1cc(C=Cc2ccccc2)ncn1 | -20.2
60 | Cc1cccc(CNC2CC(=O)N(Cc3cccc(F)c3)C2)c1 (centres undefined) | 13.87
61 | Cc1nc2n(n1)CC(Nc1ncnc3c1CCC3)CC2 (centres undefined) | 41.5
62 | CN(C)c1ccc(CNC2=NCCCN2)cc1 | 75.8
63 | Cn1cncc1CN1CCOC(Cc2ccccc2)C1 (centres undefined) | -54.1
64 | O=C(c1cc(C2CC2)[nH]n1)N1CCN(c2nccs2)CC1 | 6.02
65 | O=C(CCc1cc2n(n1)CCCNC2)N1CCSCC1 | -24.7
66 | Cc1oc(C(C)C)cc1C(=O)N1C[C@@H]2CC[C@H]1CN(S(=O)(=O)N(C)C)C2 | -19.5

Row | Compound | INHIBITION [%]
67 | CC(C)Cc1cc(NC(=O)c2ccc(=O)[nH]n2)n(C)n1 | 40.3
68 | Cc1nn(C)c2c(NCc3cccnc3)nc(C3CC3)nc12 | 35.1
69 | COC(=O)c1ccc(Cn2nc(C)cc2C)cc1 | -60.4
70 | CCc1noc(CS(=O)(=O)C(C)c2nc(C3CC3)no2)n1 (centres undefined) | 51.5
71 | CC1CCN(C)c2ccccc2N1C(=O)c1ccc(=O)n(C)c1 (centres undefined) | -3.12
72 | O=C(NCc1cccnc1N1CCCCC1)c1cccs1 | 7.12
73 | COc1ccccc1C1CNC(=O)c2nc(-c3nccn3C)[nH]c2C1 (centres undefined) | 55.7
74 | CCN(CC)S(=O)(=O)c1cc(Br)ccc1OC | -32.9
75 | O=C(Nc1ccc(Cl)cn1)C1CCCN(Cc2ccccn2)C1 (centres undefined) | 15.7
76 | CC(C)N1CCCC(Cc2cncc(Br)c2)CC1 (centres undefined) | 51.5
77 | CCc1ccc(C(CNC(=O)c2c(C)noc2C)N(C)C)cc1 (centres undefined) | 58.9
78 | COc1nn(C)c2c1CCCN(C(=O)c1ccc3c(c1)OCO3)C2 | 20.9
79 | CCn1nc(C)c(CCNC(=O)C2CCCN(C3CCCC3)C2)c1C (centres undefined) | -23.4
80 | O=C([C@H]1C[C@H]2OCC[C@H]2N(Cc2ccc(F)cc2)C1)N1CCCCO1 | 38.1
81 | Cc1cccc(OCC(O)CN2CCN(c3nccs3)CC2)c1 (centres undefined) | 77.4
82 | Cc1ncsc1CN1C[C@@H]2COC[C@]2(CNC(=O)c2ccco2)C1 | 14.8
83 | O=S(=O)(Cc1ccc(F)c(Cl)c1)NCCOc1cccnc1 | -11.4
84 | CCc1ncc(CN2CCCC3(CCC(=O)N(CCC(C)C)C3)C2)cn1 (centres undefined) | 0.818
85 | FC(F)(F)c1n[nH]c2c1CN(Cc1cn3ccccc3n1)CC2 | 49.1
86 | CC(C)Cc1nc(CN(C)c2cc(C(C)C)nc3ccnn23)no1 | -30.6
87 | Cc1cccc(C(=O)NCc2ccc(N3CCCCCC3)nc2)n1 | 87.3
88 | CCOc1ccc(C(=O)Nc2c(C)nc3scc(C)n3c2=O)cc1 | 5.58

Row | Compound | INHIBITION [%]
89 | CCn1c(CN2CCCC(O)(c3ccc(F)cc3)CC2)cnc1SC (centres undefined) | 51.1
90 | CC(C)N1CCCn2nc(C(=O)NCc3ccccc3F)cc2C1 | 62.6
91 | c1ccc(-c2nc(CCNCc3ccccn3)co2)cc1 | 34.4
92 | COc1cccc([C@H]2CN(C(=O)c3noc4c3CCCC4)C[C@@H]2N)c1 | 31.4
93 | Cc1ccc(C(=O)N2CCCN(Cc3cccs3)CC2)n1C | 6.683
94 | COc1cccc2sc(OC3CN(C(=O)C4=COCCO4)C3)nc12 | 13.3
95 | CCc1nc(C2NC3(CCCC3)C(=O)N2CC2CC2)cs1 (centres undefined) | 61.6
96 | O=C1COC2(CCN(Cc3cccs3)CC2)CN1c1cncnc1 | 67
97 | CC(O)CN1CCN(C(=O)c2ccn(-c3ccc(F)cc3)n2)CC1 (centres undefined) | -7.35
98 | Cc1nc(C2CCCN2CC(=O)NCCOc2cccc(F)c2)no1 (centres undefined) | 2.8815
99 | COCCNC(=O)NCc1cc(-c2cccs2)n(C2CCCC2)n1 | 43.9
100 | COc1ccc(-n2ccc(C(=O)N(CCN(C)C)C(C)C)n2)cc1 | 18.2
101 | COc1ccc(CN(C)Cc2c(C)noc2C)c(Br)c1OC | 26.8
102 | COCCOCC1CCN(C(=O)c2ccc3[nH]cnc3c2)C1 (centres undefined) | -24.9
103 | CC(CN1CCOCC1)NC(=O)c1cc(Cl)c2c(c1)OCCO2 (centres undefined) | -23.7
104 | CCc1nc2n(n1)CC(NCc1nc3ccccc3o1)CC2 (centres undefined) | 11.9
105 | O=C(c1ccc(Cl)cc1)N1CCC(N2CCCCC2=O)CC1 | 27.5
106 | CCn1cc(NC(=O)NCCN2CCCCCC2=O)cn1 | 7.24
107 | COC(=O)C(C)(C)NC(=O)C1CC(=O)N(C2CC2)C1 (centres undefined) | 84.1
108 | Cc1nc(C)c(C(=O)NCC(c2ccccc2Cl)N2CCOCC2)s1 (centres undefined) | 62.3
109 | CN1CCOC(c2cncc(CCC(N)=O)n2)C1 (centres undefined) | -0.232
